# Data reported in PubChem BioAssay (NCI).
# The panel holds about 79,000 compounds, 15% with a hit somewhere; the sample as a whole holds those more often. Unmarked numbers belong to inactive results. Calls of active or inactive are those of the source. Rule as the data show it: active = growth inhibition above about 70%; inactive = the rest.
# Assays:
# [1] = NCI Yeast Anticancer Drug Screen. Data for the rad52 strain (AID 147);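 also: 0% = growth of vehicle-treated control cultures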; settings: S. cerevisiae rad52 mutant growth inhibition, stronger effect = higher value
# Outline: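 Read-out: growth inhibition versus vehicle-treated controls. Cells were a DNA repair-deficient yeast strain treated with compounds.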
# [2] = NCI Yeast Anticancer Drug Screen. Data for the wt1 strain (AID 149);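 also: 0% = growth of vehicle-treated wt1 cultures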; settings: S. cerevisiae wt1 strain (SPY 50644) growth inhibition, stronger effect = higher value
# Outline: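 Each compound is tested on wt1 yeast and the loss of growth versus vehicle gives the inhibition value.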
# [3] = NCI Yeast Anticancer Drug Screen. Data for the rad50EPP+ strain (AID 151);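 also: 0% = growth of vehicle-treated control cultures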; settings: S. cerevisiae rad50 mutant strain, stronger effect = higher value
# Outline: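 Growth inhibition read against vehicle controls in rad50EPP+ yeast, a strain altered in DNA damage repair, after compound exposure.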
# [4] = NCI Yeast Anticancer Drug Screen. Data for the mgt1 strain (AID 153); settings: S. cerevisiae mgt1 mutant growth inhibition, stronger effect = higher value
# Outline: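 mgt1 yeast grown with test compound; read-out is growth inhibition versus vehicle-treated cultures.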
# [5] = NCI Yeast Anticancer Drug Screen. Data for the rad50 strain (AID 155);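 also: 0% = growth of vehicle-only cultures of the same strain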; settings: S. cerevisiae rad50 strain growth inhibition, stronger effect = higher value
# Outline: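 Vehicle-treated cultures provide the reference for the growth inhibition reported for compound-exposed, repair-deficient yeast.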
# [6] = NCI Yeast Anticancer Drug Screen. Data for the mec2-1 strain (AID 157); settings: S. cerevisiae mec2-1 strain, stronger effect = higher value
# Outline: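 Yeast mec2-1 mutant treated with compound. Readout: growth inhibition vs vehicle controls.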
# [7] = NCI Yeast Anticancer Drug Screen. Data for the rad14 strain (AID 159);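 also: 0% = growth of vehicle-treated control cultures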; settings: S. cerevisiae rad14 strain growth inhibition, stronger effect = higher value
# Outline: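 Inhibition of growth is reported for a repair-deficient yeast mutant following compound treatment, calculated relative to cultures that received vehicle.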
# [8] = NCI Yeast Anticancer Drug Screen. Data for the sgs1 mgt1 strain (AID 161);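 also: 0% = growth of cultures given vehicle only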; settings: S. cerevisiae sgs1 mgt1 strain, stronger effect = higher value
# Outline: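 Test agents were incubated with a DNA-repair-mutant yeast strain. Growth was then read and compared against vehicle-treated controls.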
# [9] = NCI Yeast Anticancer Drug Screen. Data for the CLN2oe strain (AID 163);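 also: 0% = growth of vehicle-only control cultures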; settings: S. cerevisiae CLN2oe strain, stronger effect = higher value
# Outline: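 Read-out: yeast growth inhibition, expressed relative to vehicle-only controls. The strain bears an engineered cell-cycle alteration.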
# [10] = NCI Yeast Anticancer Drug Screen. Data for the cln2 rad14 strain (AID 165);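 also: 0% = growth equal to vehicle treated cultures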; settings: S. cerevisiae cln2 rad14 strain, stronger effect = higher value
# Outline: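 cln2 rad14 yeast strain; compound exposure; growth inhibition read vs vehicle controls.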
# [11] = NCI Yeast Anticancer Drug Screen. Data for the bub3 strain (AID 167); settings: S. cerevisiae bub3 mutant strain, stronger effect = higher value
# Outline: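 Mutant yeast screening strain plus compound; vehicle-treated cultures serve as the 0% inhibition reference.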
# [12] = at 5.0 µM (retest, dose inferred, filed as 0.5)
# [13] = at 50.0 µM (retest, dose inferred, filed as 5.0)
structure (smiles),measurement,setting,value
c1ccc2nc3c(nc2c1)sc1ccccc13,growth inhibition,[1]; at 1.2 µM,13%
same,growth inhibition,[1]; at 3.7 µM,74% (active)
same,growth inhibition,[1]; at 11.0 µM,95% (active)
same,growth inhibition,[1]; at 33.0 µM,94% (active)
same,growth inhibition,[1]; at 100.0 µM,86% (active)
same,growth inhibition,[2]; at 1.2 µM,1%
same,growth inhibition,[2]; at 3.7 µM,4%
same,growth inhibition,[2]; at 11.0 µM,17%
same,growth inhibition,[2]; at 33.0 µM,27%
same,growth inhibition,[2]; at 100.0 µM,23%
same,growth inhibition,[3]; at 1.2 µM,41%
same,growth inhibition,[3]; at 3.7 µM,92% (active)
same,growth inhibition,[3]; at 11.0 µM,95% (active)
same,growth inhibition,[3]; at 33.0 µM,94% (active)
same,growth inhibition,[3]; at 100.0 µM,84% (active)
same,growth inhibition,[4]; at 1.2 µM,2%
same,growth inhibition,[4]; at 3.7 µM,2%
same,growth inhibition,[4]; at 11.0 µM,10%
same,growth inhibition,[4]; at 33.0 µM,20%
same,growth inhibition,[4]; at 100.0 µM,18%
same,growth inhibition,[5]; at 1.2 µM,13%
same,growth inhibition,[5]; at 3.7 µM,75% (active)
same,growth inhibition,[5]; [12],54%
same,growth inhibition,[5]; at 11.0 µM,92% (active)
same,growth inhibition,[5]; at 33.0 µM,91% (active)
same,growth inhibition,[5]; [13],78% (active)
same,growth inhibition,[5]; at 50.0 µM,92.8% (active)
same,growth inhibition,[5]; at 100.0 µM,82% (active)
same,growth inhibition,[6]; at 1.2 µM,4%
same,growth inhibition,[6]; at 3.7 µM,5%
same,growth inhibition,[6]; [12],-32%
same,growth inhibition,[6]; at 11.0 µM,41%
same,growth inhibition,[6]; at 33.0 µM,42%
same,growth inhibition,[6]; [13],8%
same,growth inhibition,[6]; at 50.0 µM,31.9%
same,growth inhibition,[6]; at 100.0 µM,36%
same,growth inhibition,[7]; at 1.2 µM,4%
same,growth inhibition,[7]; at 3.7 µM,21%
same,growth inhibition,[7]; at 11.0 µM,35%
same,growth inhibition,[7]; at 33.0 µM,39%
same,growth inhibition,[7]; at 100.0 µM,35%
same,growth inhibition,[8]; [12],-52%
same,growth inhibition,[8]; [13],-5%
same,growth inhibition,[8]; at 50.0 µM,11.2%
same,growth inhibition,[9]; at 1.2 µM,-2%
same,growth inhibition,[9]; at 3.7 µM,6%
same,growth inhibition,[9]; at 11.0 µM,28%
same,growth inhibition,[9]; at 33.0 µM,37%
same,growth inhibition,[9]; at 100.0 µM,34%
same,growth inhibition,[10]; [12],-29%
same,growth inhibition,[10]; [13],15%
same,growth inhibition,[10]; at 50.0 µM,36%
same,growth inhibition,[11]; at 1.2 µM,0%
same,growth inhibition,[11]; at 3.7 µM,11%
same,growth inhibition,[11]; [12],-40%
same,growth inhibition,[11]; at 11.0 µM,41%
same,growth inhibition,[11]; at 33.0 µM,47%
same,growth inhibition,[11]; [13],12%
same,growth inhibition,[11]; at 50.0 µM,32.8%
same,growth inhibition,[11]; at 100.0 µM,41%
